Source: the supplement of paper PMC3334620
Over roughly 33,000 sequences, “E-score (-0.5 to 0.5)” has its median near -0.012; the highest 2% begin near 0.27. The full list was thinned out, with the highest values kept by preference.

molecular target: T1, Vhr1 (UniProt P40522); experiment: PBM E-score (8-mer binding enrichment) (E-score (-0.5 to 0.5)); higher = stronger / more preferred TF binding; settings: protein concentration: 200 nM; construct: GST-full length
T1 sequence: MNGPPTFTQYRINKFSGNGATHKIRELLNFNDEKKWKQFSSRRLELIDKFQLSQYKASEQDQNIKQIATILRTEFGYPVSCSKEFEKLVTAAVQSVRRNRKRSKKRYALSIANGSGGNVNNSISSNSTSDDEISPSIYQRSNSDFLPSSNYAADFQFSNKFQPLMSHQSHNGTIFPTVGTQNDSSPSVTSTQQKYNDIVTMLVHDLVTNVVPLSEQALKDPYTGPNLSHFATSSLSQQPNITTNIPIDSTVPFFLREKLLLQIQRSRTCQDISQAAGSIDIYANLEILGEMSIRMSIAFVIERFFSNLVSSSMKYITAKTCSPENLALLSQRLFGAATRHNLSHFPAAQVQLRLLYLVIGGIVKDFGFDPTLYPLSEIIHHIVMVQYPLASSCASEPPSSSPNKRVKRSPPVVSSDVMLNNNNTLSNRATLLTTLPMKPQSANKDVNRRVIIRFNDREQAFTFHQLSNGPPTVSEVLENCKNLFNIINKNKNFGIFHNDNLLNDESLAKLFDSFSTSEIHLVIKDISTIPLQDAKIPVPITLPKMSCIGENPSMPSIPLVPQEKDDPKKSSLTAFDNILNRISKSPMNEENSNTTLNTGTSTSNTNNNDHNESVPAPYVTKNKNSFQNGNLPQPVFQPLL
Outline: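 The E-score, a modified Wilcoxon-Mann-Whitney statistic, was computed by the Universal PBM Analysis Suite for every ungapped eight-base word pooled with its reverse complement. Scans behind it were normalised with masliner after bound GST-tagged yeast transcription factors were detected with fluorescent anti-GST. The proteins, at about 100-200 nM, had been applied to universal all-10-mer Agilent arrays made double-stranded by primer extension.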

Row | Sequence | PBM E-score
1 | AGGTGACT | 0.425
2 | ACCCTCCC | 0.307
3 | ACGATTAG | 0.045
4 | CCAGGCAA | -0.034
5 | CGGCTACA | 0.153
6 | GACTATCA | 0.0818
7 | CCCTACTC | -0.067
8 | ACTAGAGT | 0.0036
9 | GGCAGTCA | 0.345
10 | ACTGTAGA | 0.0811
11 | CTGGTTCA | -0.0177
12 | GGCAAAGA | -0.0131
13 | TGTCGGAA | 0.0453
14 | CATTCAGC | -0.161
15 | CACTACAC | 0.163
16 | GGACTCCA | 0.13
17 | AGTTCTAG | -0.127
18 | ACAGAGTG | 0.0123
19 | AGAATAGG | 0.026
20 | ACTCGCGA | 0.227
21 | CAACCGCG | 0.3
22 | GGGACTCA | 0.261
23 | CGTCACTA | 0.0865
24 | AGGGAGTA | 0.113
25 | ACTGACTA | 0.295
26 | CTTTAGAA | -0.238

Row | Sequence | PBM E-score
27 | CGTAATCA | 0.273
28 | GAACAATC | -0.0437
29 | GACCCGCA | 0.109
30 | AAAAGCGC | -0.137
31 | ATGATTGG | 0.178
32 | AGCCCGAC | 0.0296
33 | CTGGAATC | 0.104
34 | AGGACTGC | -0.19
35 | ACGAGTCA | 0.43
36 | GACTCAGA | 0.308
37 | TATATACA | 0.162
38 | AACTAGTT | -0.125
39 | GTGAATCA | 0.394
40 | CATGTAGA | 0.00603
41 | CTAGATGC | 0.00921
42 | AAAAGAGG | -0.134
43 | ACCGCCCT | -0.0373
44 | GAGGGCAC | -0.205
45 | GAGTGCGC | -0.0251
46 | ACCGCCAC | 0.0902
47 | CATTCACC | 0.0887
48 | ACTAGACG | -0.048
49 | GCACAGCA | 0.128
50 | AGTCACGG | 0.417
51 | ACTTCTTC | -0.00857
52 | AAGGGCTC | -0.218

Row | Sequence | PBM E-score
53 | CTAGCCTA | -0.153
54 | ACTCATCC | 0.412
55 | GCGTGGCA | -0.22
56 | CATTCAGA | 0.0364
57 | GACTTGTA | 0.0565
58 | CCAGCTGG | 0.301
59 | ACACACCT | 0.283
60 | AGTACACG | 0.0779
61 | GATAATCA | 0.301
62 | CAACATGC | 0.15
63 | CCCATGGG | 0.285
64 | TGCAATAA | -0.0029
65 | GGACTCAC | 0.372
66 | TAATGGCA | -0.00432
67 | ACGACTAA | 0.194
68 | ATCCACCA | 0.113
69 | GTCACGCA | 0.0821
70 | CAACTCAG | 0.0745
71 | CTTATCGC | -0.0118
72 | CTAGTCAG | 0.247
73 | CGTCACGA | 0.00392
74 | GTGTGTGA | 0.298
75 | ACGACTTC | 0.0846
76 | GACTAAGA | 0.0912
77 | GGCTATGA | 0.0249
78 | ATAAAACA | -0.125

Row | Sequence | PBM E-score
79 | ACTATATC | 0.198
80 | CCATATCG | 0.245
81 | ACGTATCC | -0.194
82 | AATCACGA | 0.159
83 | AGCGCAAT | -0.0761
84 | CATGTTGC | 0.0935
85 | CGGTTCAA | 0.0706
86 | ACAGTGGG | -0.133
87 | CGGAGTCC | 0.324
88 | GTGAATAA | 0.16
89 | AAGTAGAC | -0.0556
90 | AATGAGTA | 0.223
91 | AGAGTCTG | -0.106
92 | GTCTGTGA | 0.235
93 | CTCACCCA | 0.342
94 | ATCATGGA | 0.22
95 | TCGACTCA | 0.349
96 | AATTCGGA | 0.0232
97 | ACGACTGG | 0.0415
98 | AGATGACC | -0.0573
99 | AATCAATC | 0.186
100 | TCCCTGCA | 0.0302
101 | ACCCCAAG | -0.0964
102 | TATATATA | 0.318
103 | CAGTCAAG | 0.0145
104 | CTCAGTCA | 0.362

Row | Sequence | PBM E-score
105 | CCATCATC | 0.138
106 | CAATGGTC | 0.115
107 | AAGATTTG | -0.09
108 | AACCCGCC | 0.136
109 | ATGACTTC | 0.341
110 | CTCGACTC | 0.19
111 | GGCGACTA | 0.212
112 | CGTCACAA | -0.0394
113 | CACGCAGG | -0.0242
114 | GATAGTCC | 0.0259
115 | ACCAGTCA | 0.298
116 | ACAGTACT | 0.0536
117 | ACCACCCC | 0.112
118 | AAGAAGCT | -0.191
119 | GTCAGGTA | 0.126
120 | AGTCATGA | 0.466
121 | AGTAGGCA | 0.154
122 | AACAGACT | 0.0598
123 | AGGATTCC | 0.0112
124 | CTTGATTC | 0.214
125 | GTAGCGAA | -0.027
126 | CAGTATCC | 0.124
127 | GATTGGGC | -0.102
128 | CATGAGGC | -0.159
129 | ACAAATCG | 0.0133
130 | GAACTAGC | -0.118

Row | Sequence | PBM E-score
131 | ACTAGTCA | 0.292
132 | AGGAGTGA | 0.00535
133 | AGGGTCGA | 0.158
134 | ACAGCCTA | 0.0389
135 | CAAAACAA | -0.13
136 | AGATTGGA | -0.0483
137 | TAGAATCA | 0.185
138 | AGTATATC | 0.0944
139 | AAAAGCCA | -0.0583
140 | AATGAATC | 0.23
141 | GTAGTCAC | 0.441
142 | ACAATATG | 0.325
143 | CAGAGTTC | -0.0458
144 | GTTAGTCA | 0.43
145 | CCGAACCA | 0.0572
146 | GCGACTCC | 0.414
147 | AGGTGTGC | 0.163
148 | AGGCTGAG | -0.0574
149 | CTTCTTAC | -0.221
150 | GCGGTAGC | 0.0852
151 | CGTGACCC | 0.141
152 | AAGATTCG | 0.0242
153 | ATGAGTGC | 0.0758
154 | CAAGAGTA | 0.167
155 | ACCGCGCC | -0.0598
156 | AGGTCACC | -0.16

Row | Sequence | PBM E-score
157 | ACCCGCCC | 0.428
158 | AAATAATT | 0.0111
159 | ATTACTTG | 0.164
160 | CTCCCCGA | -0.116
161 | TAATCACA | 0.222
162 | AGAAAATA | -0.0162
163 | ACAGTTAA | 0.0518
164 | CTACCTGC | -0.0175
165 | ATTCAGGG | 0.108
166 | CGAGCTCG | 0.307
167 | GGCTGGTA | 0.0349
168 | ACATCATC | 0.166
169 | GCCCAGAC | -0.15
170 | TCGAGTCA | 0.399
171 | AAGCTCCA | 0.111
172 | AGGCATCG | -0.22
173 | AGGCTACA | 0.0844
174 | CGGACTAC | 0.0519
175 | AATAATCA | 0.203
176 | GCTGATTA | 0.197
177 | CTCTCCAG | -0.232
178 | CCCAACCA | 0.275
179 | GCCCACCA | -0.125
180 | CTAGTCGC | 0.0967
181 | CTACGCCC | 0.0207
182 | GCTGGTAA | -0.148

Row | Sequence | PBM E-score
183 | CCACTCAC | 0.177
184 | AATCATCG | 0.334
185 | ATTAACTG | 0.224
186 | CACGCGTC | 0.275
187 | AATAAAGC | -0.176
188 | AATTGAGT | 0.272
189 | TCTTTCCA | -0.157
190 | CATGACAA | 0.0092
191 | TCTCACAA | 0.0793
192 | GACTACTA | 0.328
193 | AGTCGACT | 0.33
194 | AGTCGCGC | 0.374
195 | AGTAGTCC | 0.0701
196 | ATGATTGA | 0.344
197 | GTCGCGAC | 0.379
198 | CGCGGCTA | -0.0223
199 | AATCGATG | 0.107
200 | CCATTAGC | -0.0966
201 | AATGTCTC | 0.137
202 | AGACTCGC | 0.136
203 | GTAGCTTA | 0.00186
204 | ACATAGAC | 0.0646
205 | ACTGACCA | -0.0638
206 | ATCACTGC | 0.289
207 | CGACCCCC | -0.261
208 | CTAGTTGA | 0.202

Row | Sequence | PBM E-score
209 | CATATCAA | 0.278
210 | GGAATCAA | 0.154
211 | CCCGCCGC | 0.36
212 | CAACAACG | 0.087
213 | AATCATTA | 0.222
214 | CTAAGCCA | -0.0787
215 | ATTGAGAA | 0.113
216 | TCCCCCCA | -0.233
217 | ACTGCGAG | 0.0985
218 | GCACTTGA | -0.145
219 | GCCCTCCA | -0.133
220 | AGGACTCC | 0.129
221 | AGTCGCGA | 0.305
222 | ACGACTAT | 0.195
223 | GCTAGTTA | 0.00532
224 | CGGCGGGC | 0.221
225 | CCAAGCAC | 0.112
226 | GACAGCTC | -0.0639
227 | CTCTTGGA | 0.0822
